From PubChem BioAssay (EPA / NIEHS) come the findings set out here.

The source made the active and inactive calls. Rule for the calls: active = hit-call score of the fitted dose curve at least 0.9, where 1 is the maximum; inactive = score below 0.9.

Broadly, the AC50 is the midpoint of the concentration-response curve, whichever way the signal moves.

The assay is described as follows: ATG_TCF_b_cat_CIS: Attagene CIS-FACTORIAL HepG2 Assay for human T-Cell-Factor with beta-catenin (TCF/b-cat) (AID 2282965). To be noted: HepG2 TCF/beta-catenin cis-reporter transcription, actives raise or lower the signal. How it is done:
ATG_CIS is a cell-based, multiplexed-readout assay that uses HepG2, a human liver cell line, with measurements taken at 24 hours after chemical dosing in a 24-well plate.ATG_TCF_b_cat_CIS is one of 52 assay component(s) measured or calculated from the ATG_CIS assay. It is designed to make measurements of mRNA induction, a form of inducible reporter, as detected with fluorescence intensity signals by Reverse transcription polymerase chain reaction (RT-PCR) and Capillary electrophoresis technology.Data from the assay component ATG_TCF_b_cat_CIS was analyzed into 1 assay endpoint. This assay endpoint, ATG_TCF_b_cat_CIS, was analyzed with bidirectional fitting relative to DMSO as the negative control and baseline of activity. Using a type of inducible reporter, measures of mRNA for gain or loss-of-signal activity can be used to understand the reporter gene at the transcription factor-level as they relate to the gene TCF7 and TCF7L2 and LEF1 and TCF7L1. Furthermore, this assay endpoint can be referred to as a primary readout, because this assay has produced multiple assay endpoints where this one serves a reporter gene function. To generalize the intended target to other relatable targets, this assay endpoint is annotated to the dna binding intended target family, where the subfamily is HMG box protein.
Human liver HepG2 cells are transiently transfected with multiple reporter transcription units (MRTUs) in 6-well plates using FuGene 6 reagent (Roche; 3 ml FuGene/1 mg DNA). The MRTU constructs are regulated by a cis-regulating element (promoter). […] A major difference between the CIS and TRANS system is that in CIS activities of endogenous TFs are measured, whereas the TRANS assay evaluates changes in activities of exogenous, chimeric NR-Gal4 proteins. […] At the end of 24 hour incubation, total RNA was isolated using TriZol reagent (Invitrogen). The isolated RNA is then reverse-transcribed using oligo(dT) primer and Mo-MLV reverse transcriptase (Invitrogen) with DNAse I (Ambion) treatment for 30 min. The one-tenth of the produced cDNA was amplified by PCR using Taq DNA polymerase (Invitrogen) and two reporter sequence-specific primers. The PCR products were fluorescently labeled by primer extension with 6-arboxyfluorescein (6-FAM) 5'-labeled reporter sequence-specific primer (2 min at 95 C, 20 s at 68 C and 10 min at 72 C) and these products were digested with 5U of HpaI (New England Biolabs) for 2h at 37 C. The fragments were purified using Qiaquick PCR columns (Qiagen), analyzed on an ABI 3130xL genetic analyzer (Applied Biosystems) with peak positions identified by using a set of X-rhodamine (ROX)-labeled MapMarker1000 molecular weight standards (BioVentures). The raw capillary electrophoresis data was processed using Attagraph software (Attagene).
For the molecule `COc1nc(C)nc(N)n1`, the molecule was classed as inactive.

For the molecule `COc1c(Cl)c(Cl)c(Cl)c(Cl)c1Cl`, the molecule was classed as inactive. Still for that read-out and setting: in the case of `CC(=O)Nc1ccc(CC(=O)O)cc1` it was “inactive”; in that of `CC(CCO)CCc1ccccc1` (stereo not given), “inactive”. Regarding `COC(=O)Cc1cccc2ccccc12`, the call was inactive.

With `CC(C)C1CCC(O)CC1` (stereo not given), the result was inactive.

Take `CC(C)=CCCC(C)CC=O` (stereo not given): the molecule was classed as inactive. Still for that read-out and setting: to `CCC(C(=O)NC(N)=O)c1ccccc1` (stereo not given) belongs “inactive”. The same measure, in the same setting: to `CC(=O)[O][Al][O]C(C)=O` belongs “inactive”. Consider `CSc1nc(NC2CC2)nc(NC(C)(C)C)n1`, for which the AC50 is 51.7 µM (active).

On to `CO[Si](CCCn1c(=O)n(CCC[Si](OC)(OC)OC)c(=O)n(CCC[Si](OC)(OC)OC)c1=O)(OC)OC`, for which the molecule was classed as inactive.

With `CC(C)=CCC/C(C)=C/COC=O`, the molecule was called inactive. Same read-out and setting: in the case of `Cc1cccc(C)c1[N+](=O)[O-]` it was “inactive”; in that of `CC[Si](OC(C)=O)(OC(C)=O)OC(C)=O`, “inactive”.

`CCCCCCCCCCC(CO)CCCCCCCC` (stereo not given): the call was inactive.

On to `NC(=O)c1ccccc1Cl`, for which the AC50 is 65.8 µM (active). With `OCCOCCOCCOCCO`, the outcome was inactive.

With `C/C=C(\C)C(=O)OCc1ccccc1`, the molecule was called inactive.

Regarding `Cc1ccc(O)c(C(C)(C)C)c1`, the outcome was inactive. Same read-out and setting: to `NCCCCCCN` belongs “inactive”; to `O=c1cc(-c2ccccc2)oc2cc(O)cc(O)c12`, “inactive”; to `CC(c1cc2ccccc2s1)N(O)C(N)=O` (stereo not given), “inactive”. Same read-out and setting: to `O=C(O)c1cccc([N+](=O)[O-])c1` belongs “inactive”. As for `COC(C)CCO` (stereo not given), the AC50 is 187 µM (active). As to `CN(C)C(=N)N=C(N)N`, the outcome was inactive. In the case of `CCN(CC)CCOC(=O)c1ccc(N)cc1`, the molecule was called inactive. Still for that read-out and setting: in the case of `CN(C)CCCN` it was “inactive”.

On to `CC(C)c1ccc(C(C)C)cc1`, for which the molecule was called inactive.

On to `CC(C)(CO)[N+](=O)[O-]`, for which the call was inactive. With `Clc1cccc(Cl)n1`, the result was inactive. On the same count and under the same terms, to `CCCCCCCCCCCCCCCC(=O)O` belongs “inactive”. The same measure, in the same setting: in the case of `CC(C)(N)CO` it was “inactive”; in that of `COCCOCCOCCOCCOCCO`, “inactive”; in that of `Cc1ccccc1C=O`, “inactive”.

In the case of `C=CC(C)(O)CCC=C(C)CCC=C(C)C` (stereo not given), the call was inactive. As to `O=[N+]([O-])c1ccc(C=Cc2ccc([N+](=O)[O-])cc2S(=O)(=O)O)c(S(=O)(=O)O)c1`, the molecule was called inactive.

As to `C=C(C)C1CCC(C)CC1O` (stereo not given), the outcome was inactive.

Turning to `CCCCCCCCCCCCN`, the molecule was called inactive. For `CC(CN1c2ccccc2Sc2ccccc21)N(C)C` (stereo not given), the half-maximal activity concentration (AC50) is 33.4 µM (active). On the same count and under the same terms, in the case of `N#Cc1nc(Cl)c(Cl)c(Cl)c1Cl` it was 3.82 µM (active).
